For 35 compounds, outcome and AC50 results are on record in PubChem BioAssay (EPA / NIEHS).

Results filed as inconclusive are left out. Active and inactive are the calls of the source. Rule for the calls: active = hit-call score of the fitted dose curve at least 0.9, where 1 is the maximum; inconclusive = response in the unintended direction; inactive = score below 0.9.

Sequence of Glucocorticoid receptor (Homo sapiens) (P04150 whole entry, looked up, the tested form may be a part): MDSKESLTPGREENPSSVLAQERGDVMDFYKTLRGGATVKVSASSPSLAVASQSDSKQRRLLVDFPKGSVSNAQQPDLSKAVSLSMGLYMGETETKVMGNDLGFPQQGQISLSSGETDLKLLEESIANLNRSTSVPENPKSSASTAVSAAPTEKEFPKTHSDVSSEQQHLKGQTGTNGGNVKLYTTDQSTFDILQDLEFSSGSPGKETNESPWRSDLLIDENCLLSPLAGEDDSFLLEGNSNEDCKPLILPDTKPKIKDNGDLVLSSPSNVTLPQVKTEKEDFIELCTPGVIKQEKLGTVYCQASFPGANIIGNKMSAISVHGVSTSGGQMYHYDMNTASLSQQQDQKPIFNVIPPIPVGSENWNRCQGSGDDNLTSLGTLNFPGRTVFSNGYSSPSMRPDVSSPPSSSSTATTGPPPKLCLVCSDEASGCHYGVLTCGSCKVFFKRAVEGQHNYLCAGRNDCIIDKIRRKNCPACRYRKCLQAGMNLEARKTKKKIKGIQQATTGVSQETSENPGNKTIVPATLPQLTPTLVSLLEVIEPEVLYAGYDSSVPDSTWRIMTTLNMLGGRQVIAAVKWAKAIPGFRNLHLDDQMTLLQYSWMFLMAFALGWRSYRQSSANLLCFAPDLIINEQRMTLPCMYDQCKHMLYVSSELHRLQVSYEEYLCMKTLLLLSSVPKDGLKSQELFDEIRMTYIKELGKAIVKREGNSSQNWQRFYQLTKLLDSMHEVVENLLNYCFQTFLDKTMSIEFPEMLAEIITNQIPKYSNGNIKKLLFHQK

For the first test, the target named is Glucocorticoid receptor (Homo sapiens) (UniProt P04150). Briefly: ATG_GR_TRANS: Attagene TRANS-FACTORIAL HepG2 Assay for human Glucocorticoid Receptor (GR) (AID 2282978).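 Note: activators score as hits since higher reporter transcript over DMSO is fitted.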 The conditions noted are these: HepG2 Attagene TRANS GR reporter, mRNA transcription. In short, it runs like this:
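Exogenous NR-GAL4 fusion activity was assessed through induced GAL4-UAS reporter transcripts in transfected human HepG2 cells, quantified after 24 h by RT-PCR and fluorescent capillary electrophoresis with DMSO as baseline.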
In the case of `CC/C=C\C#N`, the outcome was inactive.

`CCOC(=O)CC(C)C`: the compound was classed as inactive.

On to `CC/C=C\CCOC(C)OCC` (stereo not drawn), for which the compound was called inactive.

As for `O=C(C=Cc1ccccc1)OCCCc1ccccc1`, the compound was classed as inactive.

Regarding `CC(=N[Si](C)(C)C)O[Si](C)(C)C`, the compound was called inactive.

As for `CN(C)CCC=C1c2ccccc2CCc2ccccc21`, the result was inactive.

Turning to `CCC=C(C)C=O`, the outcome was inactive.

For the compound `[Cu+]`, the outcome was inactive.

With `c1coc(CNc2ncnc3nc[nH]c23)c1`, the result was inactive.

As for `S=c1[nH][nH]c(=S)s1`, the compound was classed as inactive.

In the case of `CCCOC(=O)CC`, the compound was called inactive.

For `CC(C)(C)c1cccc(O)c1`, the result was inactive.

Regarding `CCCc1ccc(O)cc1`, the call was inactive.

As for `COc1ccc(OC)cc1`, the result was inactive.

Consider `N=C1N=C(N)c2ccccc21`, for which the call was inactive.

`CC(=O)CCC(=O)O`: the outcome was inactive.

As a reminder, the AC50 is the midpoint of the concentration-response curve, whichever way the signal moves. Take `CCCCCC(=O)O[C@]1(C(C)=O)CC[C@H]2[C@@H]3CCC4=CC(=O)CC[C@]4(C)[C@H]3CC[C@@]21C`: the AC50 was 476 nM (active).

For `O=C1OC2(c3ccc(O)cc3Oc3cc(O)ccc32)c2ccccc21`, the call was inactive.

With `CC1=CC(O)CC(C)(C)C1` (stereo not drawn), the result was inactive.

On to `CCCCCCOC(C)=O`, for which the compound was classed as inactive.

As to `OCCCO`, the compound was called inactive.

As to `CCCC[N+](C)(CCCC)CCCC`, the outcome was inactive.

Take `CCCCOC(=O)C(C)OC(=O)CCC` (stereo not drawn): the compound was called inactive.

For the compound `CC(=O)CC(=O)N(C)C`, the call was inactive.

With `Nc1ccc(N)c([N+](=O)[O-])c1`, the outcome was inactive.

For the compound `OC[C@H]1O[C@@H](O[C@H]2[C@H](O)[C@@H](O)[C@H](O)O[C@@H]2CO)[C@H](O)[C@@H](O)[C@H]1O`, the outcome was inactive.

Consider `CC(C)(CO)CO`, for which the compound was called inactive.

On to `C/C=C(\C)C(=O)OC/C=C(\C)CCC=C(C)C`, for which the outcome was inactive.

For the compound `NC(=O)c1cnccn1`, the call was inactive.

As for `CC/C=C\CCOC(=O)C(C)C`, the compound was called inactive.

Consider `C[C@H](CCC(=O)O)[C@H]1CC[C@H]2[C@@H]3CC[C@@H]4C[C@H](O)CC[C@]4(C)[C@H]3CC[C@]12C`, for which the call was inactive.

`CCCCCCC(C)O` (stereo not drawn): the outcome was inactive.

On to `O=C(OCc1ccccc1)c1ccccc1O`, for which the outcome was inactive.

On to `CC(=O)c1ccc(C)cc1`, for which the compound was classed as inactive.

For the compound `CC(C)N(c1ccccc1)C(C)C`, the compound was classed as inactive.

For another test, the target named is Oxysterols receptor LXR-alpha (Homo sapiens) (UniProt Q13133). Briefly: ATG_LXRa_TRANS: Attagene TRANS-FACTORIAL HepG2 Assay for human Liver X Receptor alpha (LXRa) (AID 2282980). To be noted: HepG2 Attagene TRANS reporter, LXRa transactivation. In short, it runs like this: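 Read-out: reporter transcript levels by RT-PCR plus capillary electrophoresis, fluorescence intensity. Transiently transfected HepG2, exogenous NR-GAL4 chimera, GAL4-UAS reporters; 24 h compound exposure. Activity = increase over DMSO negative control.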
Sequence of Oxysterols receptor LXR-alpha (Homo sapiens) (Q13133 whole entry, looked up, the tested form may be a part): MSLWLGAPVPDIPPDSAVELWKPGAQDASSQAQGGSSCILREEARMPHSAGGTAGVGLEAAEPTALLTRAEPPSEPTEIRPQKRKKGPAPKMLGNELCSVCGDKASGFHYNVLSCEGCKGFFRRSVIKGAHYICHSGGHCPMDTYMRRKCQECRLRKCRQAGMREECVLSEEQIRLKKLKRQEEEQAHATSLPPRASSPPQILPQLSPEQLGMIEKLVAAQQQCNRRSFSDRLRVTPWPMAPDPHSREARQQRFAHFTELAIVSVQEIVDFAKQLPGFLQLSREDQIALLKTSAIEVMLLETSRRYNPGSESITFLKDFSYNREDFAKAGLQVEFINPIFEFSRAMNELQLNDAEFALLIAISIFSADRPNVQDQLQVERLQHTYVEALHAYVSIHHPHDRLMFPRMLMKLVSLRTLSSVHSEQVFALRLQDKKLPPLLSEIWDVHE
For the compound `CN(C)CCC=C1c2ccccc2CCc2ccccc21`, the compound was classed as inactive.

For `S=c1[nH][nH]c(=S)s1`, the call was inactive.

Take `COc1ccc(OC)cc1`: the outcome was inactive.

For the compound `CC(=O)CCC(=O)O`, the result was inactive.

For `O=C1OC2(c3ccc(O)cc3Oc3cc(O)ccc32)c2ccccc21`, the result was inactive.

In the case of `OC[C@H]1O[C@@H](O[C@H]2[C@H](O)[C@@H](O)[C@H](O)O[C@@H]2CO)[C@H](O)[C@@H](O)[C@H]1O`, the result was inactive.

Turning to `CC(C)(CO)CO`, the result was inactive.

With `C[C@H](CCC(=O)O)[C@H]1CC[C@H]2[C@@H]3CC[C@@H]4C[C@H](O)CC[C@]4(C)[C@H]3CC[C@]12C`, the compound was called inactive.
